MazF activator: activators of E. coli MazEF toxin-antitoxin RNase, primary screen, biochemical, fluorescence, uHTS | actives 0.32% (n = 350,000) | Endoribonuclease toxin MazF (Escherichia coli (strain K12)), P0AE70 | FAM/BHQ RNA-DNA oligo cleavage fluorescence, 5 h | activation, % at 20 µM | AID 504720, 2011; in the data active means activation above about 50%
Autofluor counter: flagged as autofluorescent in microsphere protease counterscreen. actives 3.1% (n = 360,000). compound autofluorescence counterscreen, microsphere flow cytometry; hits give high values. fluorescence intensity (no concentration beside the values). AID 624483; in the data active means fluorescence intensity above about 16000; inconclusive means no clear call, values can overlap the other calls
BH1578 lux ind: inducers of Vibrio cholerae quorum light production without autoinducers, primary screen, BH1578 luxS cqsA deficient, single point; V. cholerae BH1578 lux reporter, luminescence, 6 h; activation, % at 18.7 µM; actives 0.16% (n = 350,000); AID 588436, 2011; in the data active means activation mostly above about 9.7%, no sharp cut-off; inconclusive means no clear call, values can overlap the other calls; inactive means mostly below about 3.7%
Anthrax LF inh2: Bacillus anthracis LF protease inhibitors, primary screen, biochemical, multiplex microsphere, MLPCN library | actives 0.12% (n = 360,000) | multiplex microsphere protease cleavage assay | inhibition, % at 10 µM; further: plate controls were buffer without enzyme for full effect and enzyme alone for no effect
Target sequence (P15917 whole entry, looked up): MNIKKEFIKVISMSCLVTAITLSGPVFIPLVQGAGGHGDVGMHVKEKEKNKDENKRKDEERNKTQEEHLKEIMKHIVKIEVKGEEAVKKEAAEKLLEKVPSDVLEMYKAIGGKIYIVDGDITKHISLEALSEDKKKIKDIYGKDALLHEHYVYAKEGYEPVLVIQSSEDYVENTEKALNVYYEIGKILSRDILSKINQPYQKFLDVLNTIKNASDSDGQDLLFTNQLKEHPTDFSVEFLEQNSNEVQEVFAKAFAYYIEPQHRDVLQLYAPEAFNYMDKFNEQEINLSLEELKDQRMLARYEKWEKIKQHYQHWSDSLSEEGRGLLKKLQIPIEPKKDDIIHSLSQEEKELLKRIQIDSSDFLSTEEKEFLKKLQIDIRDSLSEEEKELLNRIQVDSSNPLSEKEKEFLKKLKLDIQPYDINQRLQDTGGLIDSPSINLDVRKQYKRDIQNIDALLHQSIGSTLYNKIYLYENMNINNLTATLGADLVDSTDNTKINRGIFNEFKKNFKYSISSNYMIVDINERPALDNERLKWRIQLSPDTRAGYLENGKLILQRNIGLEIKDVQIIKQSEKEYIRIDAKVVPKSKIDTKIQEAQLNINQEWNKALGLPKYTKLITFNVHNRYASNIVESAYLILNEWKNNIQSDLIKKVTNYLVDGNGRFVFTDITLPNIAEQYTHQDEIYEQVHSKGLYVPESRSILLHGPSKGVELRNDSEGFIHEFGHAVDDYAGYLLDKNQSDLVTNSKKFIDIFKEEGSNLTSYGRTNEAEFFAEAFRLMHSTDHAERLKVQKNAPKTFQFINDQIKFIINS
BoNT-F LC inh: BoNT/F light chain protease inhibitors, primary screen, biochemical, flow cytometry, MLPCN library | Multiplex microsphere protease cleavage assay | inhibition, % at 10 µM | actives 0.22% (n = 360,000) | Botulinum neurotoxin type F light chain protease (Clostridium botulinum) | AID 588497, 2011; in the data active means inhibition above about 35%, passing the limit was not always enough; inconclusive means no clear call, values can overlap the other calls; further: plate controls were buffer without enzyme for full effect and enzyme alone for no effect
BoNT A protease: BoNT/A light chain protease inhibitors, primary screen, biochemical, flow cytometry, MLPCN library | Botulinum neurotoxin type A light chain protease (Clostridium botulinum A str. ATCC 3502) | multiplex microsphere protease substrate cleavage | inhibition, % at 10 µM | actives 0.17% (n = 360,000) | AID 588499, 2011; further: plate controls were buffer without enzyme for full effect and enzyme alone for no effect
* hit, by the source's call; i = inactive; ? = inconclusive; · = not tested or not shown. A selection: hits, their analogues and other compounds. The true share with any hit is near 3.9%. Unless noted, no stated cut-off is given here; in the data, active means inhibition above about 30%; inconclusive means no clear call, values can overlap the other calls; inactive means below that.

SMILES	MazF activator	Autofluor counter	BH1578 lux ind	Anthrax LF inh2	BoNT-F LC inh	BoNT A protease
O=C(/C=C/[C@H]1O[C@@H](n2cnc3c(NC(=O)c4ccccc4)ncnc32)[C@H](O)[C@@H]1O)NCc1cccc2ccccc12	·	4316	·	7	-16	-1
COc1cc(C(=O)N2CCN(S(=O)(=O)c3ccc(C)cc3C)CC2)ccc1OCC(=O)N1CCOCC1	1	3683	-1	-8	5	0
Cc1c(C(=O)Nc2ccc3c(c2)OCO3)sc2nc(-c3ccccc3)cn12	66*	9656	-1	-5	-20	-2
CCOc1ccc(C(=O)C[n+]2cccc3cc(C)ccc32)cc1	-1	25078*	1	12	79*	-18
CCN(CCO)c1cc(Cl)nc(SC)n1	0	24730*	-4	-2	-7	-4
CCOc1ccc(CCNC(=O)CN(C)S(=O)(=O)c2ccc3c(c2)CCC(=O)N3)cc1OCC	-6	23279*	i	-2	-2	-2
Cc1ccc(C(=O)Nc2nnc(C3CCCCC3)s2)o1	7	23882*	0	-4	-4	-1
COc1ccc(-n2nnc3c(=O)n(Cc4cc(C)ccc4C)cnc32)cc1	3	17509*	i	3	16	11
CCOC(=O)C1=C(N)Oc2cc(C)oc(=O)c2C12C(=O)N1c3c(cc(OC)cc32)C(C)=CC1(C)C (centres undefined)	1	23174*	i	-4	-1	?
Cn1c(Cn2nnc(-c3ccccc3)n2)nnc1SCc1ccccc1Cl	-9	16202*	i	-1	2	?
CNc1nc(Oc2ccccc2C(=O)OC)nc(SC)n1	2	21738*	i	2	5	3
CCO[C@H]1OC(C(=O)O)=C[C@@H](c2ccccc2)[C@@H]1CCCO	-2	2853	-4	-6	-2	0
CCOc1ccc(OCCCC(=O)N(C)CC(=O)Nc2ccccc2Br)cc1	4	3547	-5	-13	5	0
O=c1c(-c2ccc(O)cc2)coc2cc(OC3OC(CO)C(O)C(O)C3O)ccc12 (centres undefined)	7	3755	5	-2	-7	0
O=C(CS(=O)c1cccc(C(F)(F)F)c1)Nc1ccc(Cl)cc1Cl (centres undefined)	-9	5567	i	-2	3	0
OCCNc1c2ccccc2nc2c(F)c(F)c(F)c(F)c12	-4	2622	0	-2	-22	0
CC(C)c1nc(SCC(=O)N2CCCC2)c2ccccc2n1	-10	22830*	0	0	1	?
Cc1ccc([N+](=O)[O-])cc1N=Cc1ccc(Br)s1	-3	20554*	0	-5	2	0
CCOc1ccccc1C(=O)Nc1ccccc1C(N)=O	1	23043*	1	-4	2	?
Cc1ccc(C)c(NC(=S)NNC(=O)c2csc3c2CCC(C)C3)c1 (centres undefined)	-21	10543	i	0	-7	0
COc1ccc(C2C(C#N)=C(N)Oc3cc(O)ccc32)cc1Cl (centres undefined)	14	4572	i	3	35*	0
CCC(C)c1ccccc1NC(=S)Nc1cccnc1 (centres undefined)	3	4026	i	-12	-43	-4
CCn1nc(C)c(CNC(=O)CCc2nnc(Cc3c[nH]c4ccccc34)o2)c1C	5	4208	i	-3	4	-1
Cc1ccc(S(=O)(=O)c2nc(-c3ccccc3)oc2NCc2cccnc2)cc1	-1	2839	i	-3	-1	0
OC[C@@H]1CN(Cc2ccc3c(c2)OCO3)C[C@H](n2cnc3c(NC4CCCC4)ncnc32)O1	·	3740	-9	7	5	0
SMILES	MazF activator	Autofluor counter	BH1578 lux ind	Anthrax LF inh2	BoNT-F LC inh	BoNT A protease
CC(C)CNC(=O)CSc1nc(-c2cccs2)cc(C(F)(F)F)n1	8	3637	-1	-7	38*	0
COc1ccc(N(C(=O)c2ccco2)S(=O)(=O)c2ccccc2)cc1	1	11124	i	-4	0	1
Cc1ccccc1NC(=O)c1ccc(C)c(S(=O)(=O)Nc2ccccn2)c1	0	18024*	0	-18	16	11
Cc1c(C(=O)N2CCN(C)CC2)oc2c1C(=O)CC(C)(C)C2	1	21465*	-3	-6	5	4
CCOC(=O)c1nnn(-c2nonc2N)c1-c1ccccc1	-2	23505*	i	-1	1	0
CC(C)(C)NC(=O)c1ccc2c(c1)N(CC(=O)N1CCN(c3ccc(F)cc3)CC1)C(=O)C(C)(C)O2	8	16213*	-6	-2	4	1
C/C(=N\NS(=O)(=O)c1ccc(C)c([N+](=O)[O-])c1)c1cc2ccccc2o1	-5	16518*	i	-4	-5	-1
CCc1ccc(NC(=O)C(C)OC(=O)c2cccc(S(=O)(=O)N3CCc4ccccc4C3)c2)cc1 (centres undefined)	-11	2780	0	-1	2	0
COc1ccc(-n2cc(C(=O)O)c3ccccc3c2=O)cc1	-3	16517*	i	-1	-3	-1
NC(=O)c1ccsc1NC(=O)COC(=O)Cc1ccccc1[N+](=O)[O-]	-4	2851	-1	1	6	0
O=C(C1CSC2(c3ccc(F)cc3)CCC(=O)N12)N1CCCCCC1 (centres undefined)	2	20230*	4	-13	6	5
O=S(=O)(Nc1nc2ccccc2nc1Cl)c1ccc(Cl)cc1	-3	8294	-1	1	-3	0
Cc1cccc(OC(C)C(=O)Nc2ccccc2C(=O)N2CCCCC2)c1 (centres undefined)	6	?	1	-1	-2	4
COc1ccc(NC(=O)C[C@H]2C(=O)N(c3ccccc3)C[C@@H]2CSC)cc1	4	3589	-1	-9	-2	0
Cc1ccc(CN2CCNC(=O)C2CC(=O)O)cc1 (centres undefined)	-2	5174	0	-5	-8	0
COc1cccc(C(C(=O)NC2CCCCC2)N(C(=O)Cc2cccs2)c2ccc(-n3cnnn3)c(OC)c2)c1 (centres undefined)	-8	22984*	-6	-1	2	0
COc1ccc(-c2nnc3ccc(SC)nn23)cc1	1	17068*	-1	-4	12	10
O=C1NCC(CN(c2ccccc2)c2ccccc2)O1 (centres undefined)	0	19299*	12	-3	4	3
COc1ccc(OCC(=O)N/N=C2\CCCc3ccccc32)cc1	-5	2470	0	2	-19	-1
COc1ccc(-n2c(SCC(=O)NCCC(C)C)nc3ccsc3c2=O)cc1	0	21316*	14	-3	5	1
Cc1cc(-n2c(=O)c(C#N)cc3c(=O)n4cccc(C)c4nc32)no1	4	21724*	i	-4	5	2
CC(=O)c1cccc(NC(=O)CN(C)S(=O)(=O)c2ccc3c(c2)CC(C)N3C(C)=O)c1 (centres undefined)	6	4940	-1	2	-1	1

Source: PubChem (several laboratories)
